Where “and” joins values, the source holds several entries; their conditions need not be identical. Equal values may be shown once. Unmarked numbers belong to inactive results. Inconclusive results are not listed. Entries that show only a call come without a potency. Calls of active or inactive are those of the source. Unless noted, calls come from the whole dose curve; as a rule, active = well fitted curve in the direction sought with a large enough effect; inconclusive = small, poorly fitted or top-dose-only effect, or another doubt; inactive = no such curve, though single readings can be large; an effect the other way counts as inactive or inconclusive.
Tests used:
[1] = Cell Viability - MRC5 (AID 434; calls by dose curve;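 note: potency is the fitted concentration of half-maximal effect; cells exposed to compound for 40 hours at 37 °C; potency reflects cytotoxicity seen as loss of intracellular ATP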); settings: MRC5 lung fibroblast viability, qHTS
Summary of the method: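 Decrease in intracellular ATP, quantified by luciferase light output, reflects compound toxicity toward MRC5 cells exposed for 40 hr in complete culture medium. Concentration-response curves, scaled between DMSO and 100 uM tamoxifen, gave AC50 values.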

[2] = target: Mitogen-activated protein kinase 10 (Mus musculus) (UniProt Q61831); assay: JNK3 AlphaScreen Assay (AID 530; active = well fitted curve in either direction with a large enough effect, not every such curve was filed as active;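 note: kinase came from lysate of stimulated human HepG2 cells; signal reports phosphorylation of biotinylated GST-cJun 1-79 at Ser73 with 10 µM ATP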); settings: JNK3 lysate, c-Jun phosphorylation; series mostly up to 57.1 µM
Summary of the method: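 Biotinylated GST-cJun(1-79) served as substrate for JNK3 in HepG2 lysates stimulated with IL-1beta and TNF-alpha. ATP was 10 uM final, pH 7.6. Ser73 phosphorylation was quantified by AlphaScreen (680 nm excitation).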

[3] = Cell Viability - HUV-EC-C (AID 542); settings: HUV-EC-C endothelial cell viability, qHTS; series mostly up to 92.2 µM; note: nearly all actives have a fitted effect of over 35% in size
Summary of the method: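 Concentration-dependent ATP loss in HUV-EC-C cells is the measure. Exposure lasts 40 hr at 37 °C; luminescence follows CellTiter-Glo addition, and Hill fits give AC50.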

[4] = Cell Viability - Mesenchymal (AID 546); settings: mesenchymal cells viability, qHTS; series mostly up to 91.7 µM;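 note: cells exposed to compound for 40 hours before reading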
Summary of the method: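 In this qHTS cytotoxicity format, glomerulus-derived human mesenchymal kidney cells received compound for 40 hr, then luciferase-based ATP quantitation. Concentration-response data were fitted with the Hill equation.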

[5] = Cellular Toxicity (caspase-3) HepG2 (AID 654); settings: HepG2 caspase-3 activation, luminescence, 0% = DMSO only, 100% = tamoxifen; series mostly up to 92.2 µM;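 note: cells exposed to compound for 16 hours before reading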
Summary of the method: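 Concentration-response AC50 values reflect caspase-3/7 induction in HepG2 cells after 16 hours of compound exposure, quantified by luminescence from liberated aminoluciferin and referenced to 100 uM tamoxifen as full stimulation.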

[6] = Cellular Toxicity (caspase-3) Jurkat (AID 655); settings: Jurkat caspase-3 activation, luminescence; caspase-3 activation: at 92.2 µM (top of the series), DMSO = 0%, tamoxifen = 100%;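 note: cells exposed to compound for 16 h at 37 °C before reading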
Summary of the method: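 5000 Jurkat cells/well; compound 16 hr, 37 °C; Caspase-Glo 3/7 added, 20 min RT; luminescence read. Norm: DMSO = 0%, tamoxifen 100 uM = 100%. AC50, Hill model.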

[7] = Cellular Toxicity (caspase-3) BJ (AID 658); settings: BJ fibroblasts, luminescence, normalized: DMSO 0%, staurosporine 100%; series mostly up to 91.7 µM
Summary of the method: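 Plated BJ cells (1000/well) rested 5 hr, received compound for 16 hr at 37 °C, then Caspase-Glo 3/7 reagent for 1 hr at room temperature before luminescence reading.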

[8] = Cellular Toxicity (caspase-3) SK-N-SH (AID 661); settings: SK-N-SH caspase-3 activation, qHTS; series mostly up to 91.7 µM
Summary of the method: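 Apoptosis readout in SK-N-SH neuroblastoma: Caspase-Glo 3/7 luminescence following 16 hr treatment in complete culture medium. Normalization used DMSO and 10 uM staurosporine controls.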

[9] = Cellular Toxicity (caspase-3) H-4-II-E (AID 663); settings: H-4-II-E rat hepatoma; Potency: caspase-3 activation; series mostly up to 92.2 µM;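 note: cells exposed to compound for 16 hr before readout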
Summary of the method: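 Caspase 3/7 activation measured in H-4-II-E cells in complete culture medium after 16 hr treatment at 37 °C, using luciferase-coupled substrate readout; AC50 values come from Hill-equation fits of normalized concentration-response data.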

[10] = Cellular Toxicity (caspase-3) Hek293 (AID 664); settings: HEK293 caspase-3 activation, DMSO = 0%, 100 µM tamoxifen = 100%; at 92.2 µM (top of the series);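 note: cells exposed to compound for 16 h at 37 °C before readout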
Summary of the method: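 Apoptosis readout: Caspase-Glo 3/7 signal in human HEK293 cells following 16-hour compound incubation. Responses scaled between DMSO baseline and 100 uM tamoxifen.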

[11] = Cellular Toxicity (caspase-3) Renal Proximal Tubule (AID 667); settings: renal proximal tubule cells; series mostly up to 91.7 µM;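 note: cells exposed to compound for 16 hours at 37 °C before detection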
Summary of the method: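 AC50 derived by standard Hill fit of concentration-response data, normalized between DMSO basal and 10 uM staurosporine as 100% stimulation. Cells: primary rat kidney proximal tubule, 16 h treatment at 37 °C.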

[12] = MultiTox-Fluor Cytotoxicity Assay - LYMP1-003 - Dead Cells (AID 961); settings: LYMP1-003 lymphoblastoid cells, dead-cell protease fluorescence; series mostly up to 92.2 µM; note: nearly all actives have a fitted effect of over 70% in size
Summary of the method: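 Dead-cell protease release, detected as bis-AAF-R110 fluorescence at 485/520 nm, was measured in LYMP1-003 cells after 16 h compound treatment at 37 C. AC50 values came from Hill-modeled qHTS curves normalized to DMSO (0%) and 15 uM tetraoctylammonium bromide (100%).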

[13] = MultiTox-Fluor Cytotoxicity Assay - LYMP1-003 - Live Cells (AID 962); settings: LYMP1-003 lymphoblastoid cells, MultiTox-Fluor live-cell protease fluorescence; series mostly up to 92.2 µM;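 note: cells exposed to compound for 16 hours at 37 °C; cytotoxic hits lower the live-cell protease signal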
Summary of the method: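 Human lymphoblastoid line LYMP1-003 in complete culture medium, treated 16 hr with titrated compounds. Viable cells quantified via cell-permeant GF-AFC substrate fluorescence; AC50 derived by Hill fitting.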

[14] = Cell Viability - LYMP2-013 (AID 970); settings: LYMP2-013 lymphoblastoid cells viability; series mostly up to 92.2 µM; note: nearly all actives have a fitted effect of over 55% in size; note: potency is the fitted concentration of half-maximal effect
Summary of the method: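 In complete culture medium, human lymphoblastoid cells were dosed for 24 hr at 37 C, with tetraoctylammonium bromide (6.4pM to 92 uM) as positive control. Viability reflects luciferase-based ATP signal; AC50 derived from concentration-response curves.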

[15] = target: Peroxisome proliferator-activated receptor gamma (Homo sapiens) (UniProt P37231); assay: qHTS assay for small molecule agonists of peroxisome proliferator-activated receptor gamma signaling (AID 588536; active = well fitted curve in the direction sought with a large enough effect in the signal ratio, with a control signal flat, not every such curve was filed as active; the % refers to the signal ratio); settings: HEK293 PPARg-UAS-bla, beta-lactamase ratio, 16 h, percent of rosiglitazone response, DMSO as zero; series mostly up to 76.7 µM
Summary of the method: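 This is an agonist-mode beta-lactamase reporter assay in HEK293 PPAR-gamma-UAS-bla cells with 1% charcoal/dextran FBS. Compound titrations ran 16 h at 37 C before CCF4 detection. EC50 and efficacy are Hill fits scaled to 2 uM rosiglitazone (100%) and DMSO basal.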

[16] = qHTS assay for environmental chemicals that activate the Aryl hydrocarbon Receptor (AhR) signaling pathway (AID 651777); settings: 1A2-DRE human hepatoma cells, luciferase, 24 h; activation: stronger effect = higher value; note: nearly all actives have a fitted effect of over 15% in size
Summary of the method: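 Measured luciferase activity, read 30 min after One-Glo addition at room temperature, from human hepatoma cells bearing a dioxin response element–CYP1A2 promoter reporter and exposed to compound for 24 hr at 37 C.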

[17] = qHTS assay for cell viability of HEK293 cells (AID 743288); settings: ATP luminescence (CellTiter-Glo), 18 h, stronger effect = lower value; note: nearly all actives have a fitted effect of over 50% in size
Summary of the method: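 Viable-cell counts were inferred from luciferase-based ATP content in HEK293 cells seeded at 2,000/well, pre-incubated ≥5 h, then dosed with DMSO-solubilised compounds for 18 h at 37 C.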

[18] = qHTS assay for cell viability of the p53RE-bla HCT-116 cell line (AID 743292); settings: p53RE-bla HCT-116 viability, ATP luminescence, 16 h; series mostly up to 95 µM; note: nearly all actives have a fitted effect of over 55% in size
Summary of the method: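 Intracellular ATP of p53RE-bla HCT-116 cells measured by luciferase luminescence following 16 h compound incubation at 37 C; DMSO-only wells served as vehicle controls.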

[19] = target: Nuclear receptor subfamily 1 group I member 2 (Rattus norvegicus) (UniProt Q9R1A7); assay: qHTS assay for small molecule activators of the rat pregnane X receptor (rPXR) signaling pathway (AID 651751; call rule not given here); settings: rPXR reporter cells, luciferase (One-Glo), 24 h
[20] = Cellular Toxicity (caspase-3) N2a (AID 665); settings: N2a cells, luminescence, normalized: DMSO 0%, 10 µM staurosporine 100%; series mostly up to 92.2 µM;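 note: compound exposure lasted 16 h at 37 °C before readout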
Summary of the method: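 Concentration-response qHTS: compound-induced caspase-3/7 luminescence in N2a cells (16 h, 37 °C), relative to DMSO and 10 uM staurosporine controls; AC50 obtained using the standard Hill equation.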

Peroxisome proliferator-activated receptor gamma (Homo sapiens), sequence (P37231 whole entry, looked up): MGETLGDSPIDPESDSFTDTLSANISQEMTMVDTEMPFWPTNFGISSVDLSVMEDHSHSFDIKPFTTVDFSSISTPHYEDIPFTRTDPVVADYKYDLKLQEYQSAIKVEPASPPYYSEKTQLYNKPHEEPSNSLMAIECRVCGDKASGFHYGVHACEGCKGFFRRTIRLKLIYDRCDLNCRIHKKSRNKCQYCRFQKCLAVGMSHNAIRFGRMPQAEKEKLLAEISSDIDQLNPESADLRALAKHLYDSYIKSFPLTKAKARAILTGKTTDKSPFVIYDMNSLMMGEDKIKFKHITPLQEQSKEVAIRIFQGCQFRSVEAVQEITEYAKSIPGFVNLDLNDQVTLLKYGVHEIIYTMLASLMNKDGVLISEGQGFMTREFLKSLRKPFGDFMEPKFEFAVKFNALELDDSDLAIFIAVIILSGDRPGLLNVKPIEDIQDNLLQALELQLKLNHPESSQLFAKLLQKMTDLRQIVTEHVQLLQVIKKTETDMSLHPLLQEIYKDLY
Nuclear receptor subfamily 1 group I member 2 (Rattus norvegicus), sequence (Q9R1A7 whole entry, looked up): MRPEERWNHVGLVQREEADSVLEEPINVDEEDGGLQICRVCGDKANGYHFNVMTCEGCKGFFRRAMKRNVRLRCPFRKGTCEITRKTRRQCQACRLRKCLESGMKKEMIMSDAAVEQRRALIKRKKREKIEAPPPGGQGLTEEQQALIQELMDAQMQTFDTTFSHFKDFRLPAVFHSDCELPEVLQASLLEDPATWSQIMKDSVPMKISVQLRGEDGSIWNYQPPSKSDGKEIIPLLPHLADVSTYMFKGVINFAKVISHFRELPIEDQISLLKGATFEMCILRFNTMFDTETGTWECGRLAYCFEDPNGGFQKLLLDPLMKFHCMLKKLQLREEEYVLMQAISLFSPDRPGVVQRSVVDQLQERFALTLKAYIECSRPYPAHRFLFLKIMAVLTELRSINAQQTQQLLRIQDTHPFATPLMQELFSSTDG

SMILES | Potency [1] [µM] | Potency [2] | Potency [3] | Potency [4] | outcome [5] | caspase-3 activation [6] [%] | outcome [7] | Potency [8] | Potency [9] | caspase-3 activation [10] [%] | outcome [11] | Potency [12] | outcome [13] | Potency [14] | outcome [15] | activation [16] | max response [17] | Potency [18] | max response [19] | outcome [20]
Nc1ncc([N+](=O)[O-])s1 | > 92 | inactive | inactive | inactive | inactive | -1.21 | inactive | inactive | inactive | -1.64 | inactive | inactive | inactive | inactive | inactive | 1.78% | -7.17% | inactive | -6.92% | –
ClCCOCOCCCl | > 92 | inactive | inactive | inactive | inactive | -0.171 | – | inactive | inactive | -1.31 | inactive | – | inactive | inactive | inactive | 0.193% | – | – | 0.986% | inactive
OC[P+](CO)(CO)CO | > 92 | inactive | inactive | inactive | inactive | 16.2 | inactive | inactive | inactive | 0.818 | inactive | – | inactive | 31.6 µM (active) | inactive | -0.473% and -0.989% | -13.3% | inactive | -2.2% and -0.448% | inactive
COC(=O)Nc1cccc(OC(=O)Nc2cccc(C)c2)c1 | > 92 | inactive | inactive | inactive | – | 1.17 | inactive | inactive | inactive | 0.0585 | inactive | inactive | inactive | inactive | inactive | – | -7.47% | inactive | – | inactive
CCOC(=O)C1OC1(C)c1ccccc1 (stereo not drawn) | > 92 | inactive | – | inactive | inactive | -2.16 | inactive | inactive | inactive | 1.59 | inactive | inactive | inactive | – | inactive | -0.466% | 7.29% | inactive | -3.02% | inactive
Cc1cc(-c2ccc(N)c(C)c2)ccc1N | > 92 | inactive | – | inactive | inactive | 1 | inactive | inactive | inactive | -2.85 | inactive | inactive | inactive | inactive | inactive | – | -3.44% and 7.54% and -3.02% | inactive | – | inactive
CCC/C=N/O | > 92 | inactive | inactive | – | inactive | -1.14 | inactive | inactive | – | -0.0645 | inactive | – | inactive | inactive | inactive | -0.464% | 1.47% | inactive | -0.891% | inactive
